Assay results as given in PubChem BioAssay AID1159580 (chemical genetic matrix, 2015).
Screen size: about 5,500 compounds; about 2,000 (36%) were called active. Inconclusive results (about 18%) are left out. Cut-off read from the data, not from the text of the source: active = normalized growth mostly below about 0.91 (no sharp cut-off); inconclusive = no clear call, values can overlap the other calls; inactive = mostly above about 0.92. This is one part of the list.

Assay: chemical genetic growth profiling, strain panel (AID 1159580);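 note: tested at 20 µM; growth read once vehicle control cultures reached saturation at 30 °C; 1 = growth at the plate median or of vehicle wells; lower values mean less growth of the strain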
Details: S. cerevisiae deletion strains, growth OD

Measured: normalized growth

O=C1OC2(c3ccc(O)cc3Oc3cc(O)ccc32)c2ccccc21
inactive: locus YAL021C, strain ccr4, active compounds read low 1.02 | locus YAL026C, strain drs2, active compounds read low 0.997 | locus YAL030W, strain snc1, active compounds read low 1.01 | locus YBL061C, strain skt5, active compounds read low 1.01 | locus YBR009C, strain hhf1, active compounds read low 0.995 | locus YBR023C, strain chs3, active compounds read low 1.02 | locus YBR171W, strain sec66, active compounds read low 1.04 | locus YBR231C, strain swc5, active compounds read low 1 | locus YBR279W, strain paf1, active compounds read low 1.01 | locus YCL011C, strain gbp2, active compounds read low 1.02 | locus YCL016C, strain dcc1, active compounds read low 1 | locus YCL069W, strain vba3, active compounds read low 1.02 | locus YCR088W, strain abp1, active compounds read low 1.03 | locus YDL005C, strain med2, active compounds read low 1.02 | locus YDL040C, strain nat1, active compounds read low 1.01 | locus YDR001C, strain nth1, active compounds read low 1.03 | locus YDR069C, strain doa4, active compounds read low 1.01 | locus YDR137W, strain rgp1, active compounds read low 0.994 | locus YDR159W, strain sac3, active compounds read low 0.986 | locus YDR195W, strain ref2 1.03 | locus YDR297W, strain sur2, active compounds read low 1.02 | locus YDR334W, strain swr1, active compounds read low 0.989 | locus YDR335W, strain msn5, active compounds read low 1.01 | locus YDR392W, strain spt3, active compounds read low 0.976 | locus YEL003W, strain gim4, active compounds read low 1.01 | locus YEL037C, strain rad23, active compounds read low 1.01 | locus YEL061C, strain CIN8 (second series), active compounds read low 1.01 | locus YER015W, strain faa2, active compounds read low 1.01 | locus YER016W, strain bim1, active compounds read low 0.994 | locus YER111C, strain swi4, active compounds read low 1.01 | locus YER155C, strain BEM2 (second series), active compounds read low 1.02 | locus YFR010W, strain ubp6, active compounds read low 1.02 | locus YGL167C, strain pmr1, active compounds read low 1.02 | locus YGL173C, strain kem1, active compounds read low 1.01 | locus YGL227W, strain vid30, active compounds read low 1.02 | locus YGL240W, strain doc1, active compounds read low 0.973 | locus YGL253W, strain hxk2, active compounds read low 1.02 | locus YHR013C, strain ard1, active compounds read low 1.04 | locus YHR027C, strain rpn1, active compounds read low 1.01 | locus YHR030C, strain SLT2, active compounds read low 0.978 | locus YHR079C, strain IRE1, active compounds read low 0.974 | locus YHR142W, strain chs7, active compounds read low 1.04 | locus YJL092W, strain hpr5, active compounds read low 1.02 | locus YJL095W, strain BCK1 (second series), active compounds read low 1.01 | locus YJL095W, strain BCK1, active compounds read low 1.02 | locus YJL115W, strain asf1, active compounds read low 1.01 | locus YJL129C, strain trk1, active compounds read low 1.04 | locus YJL154C, strain vps35, active compounds read low 1.02 | locus YJL164C, strain tpk1, active compounds read low 1 | locus YJL166W, strain qcr8, active compounds read low 1 | locus YJR066W, strain TOR1, active compounds read low 0.938 | locus YKL160W, strain elf1, active compounds read low 1.02 | locus YKR026C, strain gcn3, active compounds read low 1.02 | locus YKR091W, strain srl3, active compounds read low 1.02 | locus YLL001W, strain dnm1, active compounds read low 0.997 | locus YLL026W, active compounds read low 0.999 | locus YLL041C, strain sdh2, active compounds read low 1.01 | locus YLR027C, strain aat2, active compounds read low 1.01 | locus YLR113W, strain HOG1, active compounds read low 0.98 | locus YLR221C, strain rsa3, active compounds read low 0.999 | locus YLR258W, strain gsy2, active compounds read low 1.01 | locus YLR262C, strain YPT6 (second series), active compounds read low 1 | locus YLR320W, strain mms22, active compounds read low 1 | locus YLR342W, strain FKS1, active compounds read low 0.992 | locus YLR357W, strain rsc2, active compounds read low 1.01 | locus YLR370C, strain arc18, active compounds read low 1.01 | locus YLR384C, strain iki3, active compounds read low 1.02 | locus YML120C, strain ndi1, active compounds read low 1.04 | locus YMR058W, strain fet3, active compounds read low 1.01 | locus YMR125W, strain sto1, active compounds read low 1.02 | locus YMR129W, active compounds read low 1.02 | locus YMR205C, strain PFK2, active compounds read low 1.02 | locus YMR231W, strain pep5, active compounds read low 1.02 | locus YNL071W, strain lat1, active compounds read low 1.01 | locus YNL183C, strain NPR1, active compounds read low 0.951 | locus YNL209W, strain ssb2, active compounds read low 1.02 | locus YNL248C, strain rpa49, active compounds read low 1 | locus YNL322C, strain KRE1 (second series), active compounds read low 0.99 | locus YNR049C, strain mso1, active compounds read low 1.02 | locus YOR001W, strain rrp6, active compounds read low 1.01 | locus YOR070C, strain gyp1, active compounds read low 1.01 | locus YOR080W, strain dia2, active compounds read low 1.02 | locus YOR083W, strain WHI5, active compounds read low 0.98 | locus YOR106W, strain vam3, active compounds read low 1.02 | locus YOR231W, strain MKK1, active compounds read low 0.971 | locus YOR265W, strain rbl2, active compounds read low 1.01 | locus YOR270C, strain vph1, active compounds read low 0.991 | locus YOR290C, strain snf2, active compounds read low 1 | locus YPL051W, strain arl3, active compounds read low 0.997 | locus YPL078C, strain atp4, active compounds read low 0.992 | locus YPL106C, strain sse1, active compounds read low 0.987 | locus YPL240C, strain hsp82, active compounds read low 1.01 | locus YPL256C, strain CLN2, active compounds read low 0.99
